# From ChEMBL document CHEMBL3988442, “University of Dundee, Small-Polar-MMV Screening Library” (2021)
# Among all 38,000 compounds or so, about 1,200 (3.2%) showed an effect of 50% or more. The median lay at about -58%. Shown is part of a subset that was picked to be rich in strong results.
# Tested on: Plasmodium falciparum
# Test: Calibr Malaria Delayed Death Assay SOP
# Assay type: functional, organism-based
# Design: scale not given: in the data most compounds retested in dose-response had high values
# Conditions: concentration 4.99e-06 (unit not given; other assays of the set use mol/L)
row,Structure (SMILES),Percent Effect
1,Cc1cc(=O)n2nc(Oc3cc(Cl)cc(Cl)c3)sc2n1,-6.381%
2,COCCN(Cc1nc2c(cnn2C)c(=O)[nH]1)C(C)c1ccccc1 (stereo unspecified),-89.75%
3,Cc1nc2n(n1)CC(NCc1c(Cl)ccc3cccnc13)CC2 (stereo unspecified),-131.5%
4,O=C(NCCNc1ccc(Br)cn1)c1ccc(O)cc1,-25.48%
5,COc1ccccc1CN(Cc1cccc(C)c1)C(=O)[C@@H](N)CC(=O)O,-17.66%
6,Cc1cccc(N2CCCC3(C2)CN(c2nncs2)CCO3)c1 (stereo unspecified),-92.55%
7,O=C(O)C(F)(F)F.O=C(c1ccccc1F)N1CCC2(CC1)CC(N1CCCC1)CO2 (stereo unspecified),-57.39%
8,COc1cc(C2CC(=O)Nc3c2nc2n3CCCC2)cc(OC)c1O (stereo unspecified),-209%
9,COc1ccc(S(=O)(=O)NCCn2cnc(C)cc2=O)cc1C,-119.1%
10,CC(C)CNC(=O)CN(Cc1ccc(F)cc1)S(C)(=O)=O,-57.65%
11,O=C(O)C(F)(F)F.O=C(c1ccco1)N1CCOCC2(CCN(C3CCOCC3)C2)C1 (stereo unspecified),-3.89%
12,Cc1cnn(C2CN(CCOc3ccccc3C#N)C2)c1,-94.34%
13,CC(=O)Nc1ccc(-c2ccccc2CCN)cc1,-117.7%
14,Cl.Cl.O=C([C@H]1CCCN1)N1CC2(CCNCC2)c2cc(Cl)ccc21,58.74%
15,CC(Nc1ncnc2c1CCNC2)c1ccc2c(c1)CCCC2 (stereo unspecified),70.15%
16,O=C1NCC2(CCCN(C(=O)c3c[nH]nc3C3CCCCC3)C2)O1 (stereo unspecified),-117.3%
17,Clc1ccc(OCCNC2(c3ccc(Br)cc3)CCOCC2)cc1,8.374%
18,CNc1oc(-c2cc(S(=O)(=O)N3CCCC3)c(C)o2)nc1C#N,-60.45%
19,Cc1ccc(S(=O)(=O)NCC(O)c2ccoc2)s1 (stereo unspecified),-144.6%
20,CN(C)CC(=O)N1CCC2(CCc3cc(-c4cccnc4)ccc32)CC1.O=C(O)C(F)(F)F.O=C(O)C(F)(F)F,79.5%
21,CCc1n[nH]c(C2CN(C(=O)c3ccc(NC4CC4)nc3)CCO2)n1 (stereo unspecified),-51.88%
22,COCC(=O)N1CCCN(Cc2cc(C(C)C)no2)CC1,-33.31%
23,CCc1c(-c2ccccc2)nc2c(c(C)c(C)n2CCN(C)C)c1N,66.32%
24,Cc1cc2nc(C(C)C)cc(N3CCN(S(N)(=O)=O)CC3)n2n1,-79.73%
25,Cc1cccc(OC2CCN(C(=O)c3ccc4ncsc4c3)CC2)n1,-115.6%
26,CCCN1CCC(c2nc3ccc(-c4cccc(OC)c4)cn3n2)CC1.O=C(O)C(F)(F)F,-29.22%

row,Structure (SMILES),Percent Effect
1,O=C(CCc1ccsc1)NCC1CCN(Cc2cccs2)CC1,58%
2,Cn1ccnc1NC[C@@H]1CCC[C@@H]2CN(Cc3nccs3)C[C@@H]21.O=C(O)C(F)(F)F,-64.87%
3,CC(C)n1ccnc1C1CCN(C(=O)c2ccccc2)CC1,-13.68%
4,CCn1ccnc1CN1CCCC1C(=O)Nc1nccs1 (stereo unspecified),84.6%
5,CCCN(Cc1ccccn1)Cc1ccccc1OC,-102.5%
6,O=C(NC1CC1)C1CCN(c2cccc(C(F)(F)F)n2)CC1,78.5%
7,CC(C)[C@H](NC(=O)NC1CCS(=O)(=O)C1)C(=O)NCc1ccc(Cl)cc1 (stereo partly specified),-111.5%
8,O=C1CC(CNc2cncc(Cl)n2)c2ccccc2N1 (stereo unspecified),64.58%
9,COc1ccc(-c2cc(C3CCN(C(C)=O)CC3)ccn2)cc1,-100.7%
10,CN(C)[C@@H]1CO[C@H](CNC(=O)Nc2ccccc2)[C@H]1O,-62.35%
11,c1ccc(Cn2cccn2)c(CN2CCCCC2CCn2ccnc2)c1 (stereo unspecified),62.85%
12,CC(O)CN1CCC(CNCc2cccc(C(F)(F)F)c2)CC1 (stereo unspecified),82.43%
13,Cc1cc(NC(=O)Cc2ccc3c(c2)OCO3)n(C)n1,-77.02%
14,Cc1nnc(NCC2(c3ccccc3)CCOCC2)c(C#N)c1C,3.02%
15,COCCN(C)[C@@H]1c2ccccc2C2(CCNCC2)[C@H]1O,-111.9%
16,Cc1cc(C)n(C2CN(CC(O)Cn3cccn3)C2)n1 (stereo unspecified),-132.3%
17,COc1ccc(CNC(C)Cn2cccn2)c(OC)c1OC.Cl (stereo unspecified),-41.68%
18,Cc1n[nH]cc1CNCc1cccc(OCC(F)(F)F)c1.Cl,56.25%
19,Cc1ccc(NC(=O)CN2CCC(OCC3CCCO3)CC2)c(C)c1 (stereo unspecified),-25%
20,O=C(NC1CCCCC1)c1cc(Br)cnc1N1CCCCC1,-52.51%
21,COC(=O)c1cccc(C(=O)NCc2ccc3c(c2)CCCN3C)c1,-12.04%
22,O=C(O)C(F)(F)F.O=C1[C@H]2CN(S(=O)(=O)c3ccccc3)C[C@H]2CN1Cc1cccnc1,0.7029%
23,O=C(C1CCCCC1)N1CCC(c2n[nH]c3nccnc23)CC1,-76.32%
24,CC(C(=O)NCc1ccco1)N1CCN(Cc2nccn2C)CC1 (stereo unspecified),-39.34%
25,COC1CN(C(=O)NCC(N)=O)CCC(=O)N(C)c2ccccc21 (stereo unspecified),-44.55%
26,c1cc(-c2cn[nH]c2)ccc1CN1CCCCC1,-42.56%

row,Structure (SMILES),Percent Effect
1,O=C(CCCn1cncn1)NC1CCc2nccn2C1 (stereo unspecified),-11.39%
2,Cn1cc(CN2CCn3cc(Cn4cccn4)nc3C2)cn1.O=C(O)C(F)(F)F,-116.7%
3,OC(c1ccccn1)C1CCN(Cc2cc3n(n2)CCCNC3)CC1 (stereo unspecified),-111.2%
4,O=C1CC(c2ccc3c(c2)OCO3)c2c(n3ccsc3nc2=O)N1 (stereo unspecified),-91.85%
5,Cn1cccc1C(=O)N1Cc2c(CN3CCCCC3)nn(C)c2C1,-1.788%
6,CCOC(=O)NC1CCCN(Cc2ccc(-n3cncn3)c(C)c2)C1 (stereo unspecified),-7.286%
7,CCOC(=O)c1cnn(-c2cc(Oc3ccccc3C)ncn2)c1N,-71.43%
8,CC1c2ncc(CNC(=O)C3CC3)n2CCN1Cc1ccccn1.O=C(O)C(F)(F)F.O=C(O)C(F)(F)F (stereo unspecified),-38.32%
9,COc1ccc(NC2CCCN(Cc3cnc(N(C)C)s3)C2)cc1OC (stereo unspecified),-57.98%
10,Cc1nccn1CCCN1CCC(c2nccn2CC2CCC2)CC1,-43.9%
11,Cc1nccn1C1CCCN(C(=O)c2cccc3c2OCO3)C1 (stereo unspecified),-58.82%
12,CCn1nc(C)c(C(=O)NCc2csc(C3CC3)n2)c1C,-85.55%
13,O=C(O)C(F)(F)F.c1cnc(N2CC[C@@H](OCC3CC3)[C@@H]2Cc2cccnc2)nc1,-48.06%
14,Cc1cc(C)nc(N(C)CCN(C)C2CCCC2)n1,27.63%
15,O=C(NCC1CC1)[C@@H]1CC[C@@H]2[C@@H](CCN2Cc2ccc(F)c(F)c2)O1.O=C(O)C(F)(F)F,-53.52%
16,N#CC1CCCN(c2nc(-c3ccccc3)nc3c2CCNCC3)C1 (stereo unspecified),79.11%
17,CN(Cc1ccccc1)c1ncccc1CNC1CCCC1,65.38%
18,Cc1ccccc1CNCC(O)c1ccc(OC(C)C)cc1 (stereo unspecified),92.11%
19,Cc1nn(CC(=O)N2CCC3(CN(C)C(=O)O3)C2)c(=O)c2ccccc12 (stereo unspecified),-0.9093%
20,COc1ccc(CNc2nc(N3CCOCC3)ns2)cc1,-61.76%
21,Nc1nc2c(c(N3CCCC(c4nnc5ccccn45)C3)n1)CCNC2 (stereo unspecified),84.29%
22,COCCN1C[C@@H]2[C@@H](OC)CCN(Cc3ccsc3)[C@@H]2C1.O=C(O)C(F)(F)F.O=C(O)C(F)(F)F,66.72%
23,CCC1C(=O)NCCN1c1ccnc(C(C)(C)C)n1 (stereo unspecified),-75.62%
24,CN(C)C(=O)CN1CCC2(CCN(C(=O)N3CCCC3)CC2)C1=O,-157.2%
25,COCCN1C(=O)CC(c2cccnc2)C12CCN(C(=O)C1CC1)CC2.O=C(O)C(F)(F)F (stereo unspecified),-113.7%
26,NCCC(Cc1ccccc1)c1ccco1 (stereo unspecified),83.75%

row,Structure (SMILES),Percent Effect
1,CNC(=O)CN1CCC(OCc2ccc(Cl)c(Cl)c2)CC1,0.3675%
2,Clc1ccccc1C1(c2ccnc(C3CC3)n2)CCNCC1,72.39%
3,CCN1CCOC(CNCc2ccccn2)C1 (stereo unspecified),-142.7%
4,Cc1cccc(CN2CC3(CCN(C(=O)C4CC4)CC3)OCC2=O)n1,-86.74%
5,CNC(=O)N1CCCCC1c1nnc2n1CCCC2 (stereo unspecified),-92.12%
6,CC(C)c1cc(NC(=O)CN2CCCC2Cn2cncn2)on1 (stereo unspecified),-56.31%
7,O=C(C1CCCO1)N1CCC2(CC1)COCCN(Cc1cccnc1)C2.O=C(O)C(F)(F)F.O=C(O)C(F)(F)F (stereo unspecified),-101.1%
8,C[C@@H]1CN(C(=O)CCN2CCCC2)CC[C@@]1(O)C1CCOCC1,-34.11%
9,CCC(O)Cn1cc(C2=CCN(Cc3cc(O)nc(C)n3)CC2)cn1 (stereo unspecified),-28.24%
10,O=C(O)C(F)(F)F.O=C(O)C(F)(F)F.O=C(c1ccnnc1)N1CCN(Cc2cccnc2)c2ncccc2C1,-70.53%
11,Cl.O=C1CC2(CCCNC2)C(=O)N1Cc1ccc(F)cc1 (stereo unspecified),-29.07%
12,CCCc1nnc(N2CCN(Cc3ccccc3OC)CC2)o1,-122.5%
13,CC[C@H]1CN2CC[C@H]1C[C@@H]2CNC(=O)Nc1ccccc1,-66.09%
14,CN(C)CCN(Cc1ccc(Cl)cc1)C(=O)c1ccn(C)c(=O)c1,-75.96%
15,Cc1ccc(C)c(CSc2nnc([C@@H](N)C(C)C)o2)c1.Cl,-98.07%
16,Cc1cccc(CN(Cc2cccnc2)C2CC(C)(C)NC(C)(C)C2)n1.O=C(O)CC(O)(CC(=O)O)C(=O)O,40.19%
17,COc1ccc(C(=O)C2CCCN(Cc3ccncc3)C2)c(OC)c1 (stereo unspecified),-20.34%
18,Cc1nccc(-c2cccc(NCC(=O)NCC(=O)N3CCCC3)c2)n1,-89.65%
19,Cc1nn(C)c(Cl)c1C1CCCN1C(=O)c1ccnn1C (stereo unspecified),-125.5%
20,COc1c(CNC2CCc3ccccc32)c(C)nn1C (stereo unspecified),30.71%
21,Cc1nccc(-c2cccc(NCC(=O)N3CCOC(C)C3)c2)n1 (stereo unspecified),-139.7%
22,O=C(O)C(F)(F)F.c1cnc(N2CCCC3(CCN(CC4CCC4)C3)C2)nc1 (stereo unspecified),51.49%
23,CC(C)(C)OC(=O)N1CCN(S(=O)(=O)CCCC#N)C2(CCCCC2)C1,-7.011%
